Results from PubChem BioAssay AID651588 (Broad Institute, 2012).
Measured potencies and affinities stand elsewhere. Activity calls are given as the source filed them.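 The calls were made as follows: active = compounds lowering reporter light with a fitted half-maximal concentration no more than twice the top tested dose; inconclusive = flat response with inhibition between 30 and 70%, or poor fit; inactive = rising signal, flat response, or weak potency.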

Assay: TRPM1 promoter luciferase reporter signal decrease, dose response, MITF inhibitor project, cell-based, SK-MEL-5, dry powder, set 9 (AID 651588)
Conditions: SK-MEL-5 TRPM1 promoter luciferase, 24 h; series mostly up to 35 µM

Compound	outcome
Cc1ccc(NC2=CC(=O)c3ccccc3C2=O)cc1	inactive
O=C1C=C(Nc2ccccc2)C(=O)c2ccccc21	inactive
